# Screening results (PubChem BioAssay)
# NR2F2 inh = NR2F2 (human) inhibition, primary screen; HEK293T NGFI-A luciferase reporter, luminescence; inhibition, % at 8.6 µM; actives 0.7% (n = 370,000);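 active = inhibition above a per-plate cutoff, mean inhibition of test wells between control levels plus 3 SD, cut at about 38% in these data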;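 also: cells cotransfected with COUP-TFII expression vector driving the NGFI-A reporter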
# NCOA1 inh = human NCOA1 inhibition; inhibition, % at 3.6 µM; HEK293 GAL4-SRC1 luciferase reporter, luminescence; Q15788; actives 0.12% (n = 360,000); AID 588354;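 active = inhibition above the campaign mean plus 3 SD, with each screening campaign given its own cutoff, cut at about 60% in these data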
# GalR3 antag = human GalR3 antagonism. HEK293 GalR3-CNG cAMP membrane potential fluorescence; galR3 body fused to GalR1 C-terminus. inhibition, % at 3 µM. actives 0.44% (n = 360,000);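 active = inhibition above the screen-wide average plus 3 SD, cut at about 13% in these data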;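 also: forskolin and galanin both at EC90 stimulate the cells; cAMP rise reported by CNG channel membrane potential dye signal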
# Target sequence (O60755 1-299 limits assumed): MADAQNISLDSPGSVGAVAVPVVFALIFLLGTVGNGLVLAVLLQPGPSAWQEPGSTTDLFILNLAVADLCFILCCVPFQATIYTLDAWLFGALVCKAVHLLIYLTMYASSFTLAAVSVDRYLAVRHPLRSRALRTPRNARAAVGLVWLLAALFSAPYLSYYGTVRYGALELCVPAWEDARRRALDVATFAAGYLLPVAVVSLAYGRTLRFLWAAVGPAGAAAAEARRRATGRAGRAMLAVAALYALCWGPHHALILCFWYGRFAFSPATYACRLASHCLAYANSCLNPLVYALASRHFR
# NCOA3 inh = inhibitors of human steroid receptor coactivator 3 (SRC3). actives 0.17% (n = 360,000). inhibition, % at 3.6 µM. HEK293 GAL4-SRC3 luciferase reporter, luminescence. AID 588352. Q9Y6Q9;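 active = inhibition above a per-campaign cutoff, the mean of all compounds plus 3 SD, cut at about 60% in these data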;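 also: higher means less SRC3-driven luciferase light from the GAL4 reporter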
# NR5A2 inv ag = NR5A2 inverse agonism in reporter assay; O00482; HEK293T StAR-luciferase reporter, LRH-1 transfected, 24 h; inhibition, % at 3.6 µM; actives 0.13% (n = 360,000); AID 602396;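 active = inhibition above the mean inhibition of all tested compounds plus 3 SD, cut at about 73% in these data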
# NCOA2 inhibitor = human SRC2 (NCOA2) inhibition. HEK293 GAL4-SRC2 luciferase reporter, luminescence. inhibition, % at 9 µM. actives 0.17% (n = 370,000). AID 651957;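 active = inhibition above the mean inhibition of all tested compounds plus 3 SD, set per campaign, cut at about 52% in these data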
# Gal4-VP16 ctr = VP16 inhibition counter-screen for COUP-TFII | shares compounds with NR2F2 inh | HEK293 Gal4-VP16 luciferase reporter, luminescence | inhibition, % at 8.5 µM | actives 25% (n = 2,500); in the data active = inhibition above about 13%
# COUP-TFII conf = confirmation of human COUP-TFII (NR2F2) inhibitors; AID 687008; HEK293 NGFI-A luciferase reporter, luminescence; shares compounds with NR2F2 inh; inhibition, % at 8.5 µM; actives 45% (n = 2,500);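 active = mean inhibition over three repeats above a set limit taken from the earlier primary screen, cut at about 38% in these data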
# Numbers stand for hits; - = inactive; . = not tested or not shown. An excerpt weighted towards active compounds, which were near 1.1% of everything screened.
SMILES,NR2F2 inh,NCOA1 inh,GalR3 antag,NCOA3 inh,NR5A2 inv ag,NCOA2 inhibitor,Gal4-VP16 ctr,COUP-TFII conf
CN(C)c1ccc(C=c2c3cc(O)ccc3n3c2cc(-c2ccccc2)[n+]3C)cc1,-,-,-,-,-,-,.,.
Cc1c(C(=O)NCc2ccc(C(F)(F)F)cc2)sc(=O)n1Cc1ccc(S(=O)(=O)N(C)C)cc1,41.9,-,-,-,-,-,-,-
CCN(CC)S(=O)(=O)c1ccc(Cl)c(NC(=O)COC(=O)c2ccc(O)cc2)c1,-,-,-,-,-,-,.,.
Cc1ccc2nc(SCC(=O)Nc3cc(C(F)(F)F)ccc3N3CCOCC3)[nH]c2c1,-,-,-,-,-,-,.,.
CC(C)(C)c1ccc(C(=O)Nc2cccc3c(=O)[nH][nH]c(=O)c23)cc1,48,-,-,-,-,-,-,54
Cc1c(CCC(=O)N2CCC(C(=O)O)CC2)c(=O)oc2cc3oc4c(c3cc12)CCCC4,61,-,-,-,-,63,-,-
c1ccc2cc3[nH]c(CNc4nc(N5CCOCC5)nc5c4ncn5-c4ccsc4)nc3cc2c1,63,.,.,.,.,.,-,42
Fc1ccc(-n2nnnc2-c2cnc(-c3cccs3)nc2C(F)(F)F)cc1,53,-,-,-,-,-,-,38
C#CCCN([C@H](C(=O)OC)C(C)CC)S(=O)(=O)c1ccccc1Br (some centres not stated),-,.,.,.,.,-,.,.
COc1cccc(CCN2CCC(CNS(=O)(=O)c3cc(-c4cc(C)no4)ccc3C)CC2)c1,41,-,-,-,-,-,-,-
CC(=O)N1c2ccc(S(=O)(=O)N3CCC(C(=O)N4CCN(c5ccc(Cl)cc5)CC4)CC3)cc2CC1C (configuration not stated),44,-,-,-,-,-,-,-
O=S(=O)(c1cccc(-c2cn3cccnc3n2)c1)N1CCCCCC1,-,-,-,-,-,-,.,.
CCN(CC)S(=O)(=O)c1ccc(C)c(NC(=S)N2CCN(C/C=C/c3ccccc3)CC2)c1,42.7,-,-,-,-,-,-,-
CC(C)[C@H](NC(=O)[C@@H]1CCCN1)C(=O)N1CCC2CCN(S(=O)(=O)c3ccccc3)CC21 (some centres not stated),-,.,.,.,.,-,.,.
O=C(NO)c1ccc(OC(F)F)cc1,45,-,-,-,-,-,-,-
COCCCNC(=O)C[C@H]1C[C@@]2(C(=O)OC)C(=C[C@H](C(C)C)O[C@@H]2C2CC2)N(CCC2=CCCCC2)C1=O,-,.,.,.,.,-,.,.
CCN1/C(=C/C=C/c2oc3ccc(-c4ccccc4)cc3[n+]2CC)Oc2ccc(-c3ccccc3)cc21,84,-,-,-,-,-,40,94
CC1=C(C(=O)NC2CCCc3c2cnn3-c2ccc(F)cc2F)OCCO1 (configuration not stated),47,-,-,-,-,-,-,-
CCN(CC)C(=O)CC[C@H]1CC[C@]2(CCCN(Cc3cccnc3)C2)O1,-,.,.,.,.,-,.,.
COC(=O)c1cc(C(c2ccccc2O)C2CCC(C)(C)O2)n2ccccc12 (configuration not stated),-,.,.,.,.,-,.,.
CCOc1ccc(N(CC)S(=O)(=O)c2c(C)[nH]c(=O)[nH]c2=O)cc1,-,-,-,-,-,-,.,.
CCCCC(=O)NC(c1ccc(N(C)C)cc1)c1ccc2cccnc2c1O (configuration not stated),-,-,-,-,-,-,.,.
COc1ccccc1NS(=O)(=O)c1ccc(C)c(NC(=O)c2ccc(S(=O)(=O)N3CCCCCC3)cc2)c1,41,-,-,-,-,-,-,-
COc1ccc(/C=N\NC(=O)CN2CCN(Cc3ccccc3)CC2)cc1OCc1ccccc1,-,.,.,.,.,-,.,.
C#CC(=O)N(c1ccc(OC)c(OC)c1)C(C(=O)NC1CCCC1)c1cccs1 (configuration not stated),-,-,-,-,-,-,.,.
SMILES,NR2F2 inh,NCOA1 inh,GalR3 antag,NCOA3 inh,NR5A2 inv ag,NCOA2 inhibitor,Gal4-VP16 ctr,COUP-TFII conf
COc1cccc(CCN2CCC(CNS(=O)(=O)c3cc(-c4cc(C)no4)ccc3OC)CC2)c1,37,-,-,-,-,-,-,-
COc1ccc(-c2cc(C)no2)cc1S(=O)(=O)N1CCN(c2cccc(C)c2)C(C)C1 (configuration not stated),52,-,-,-,-,-,-,54
COCCn1cnnc1SCC(=O)Nc1cccc(S(=O)(=O)N(C)c2ccccc2)c1,-,-,-,-,-,-,.,.
COc1ccc(S(=O)(=O)N2CCOC2CNC(=O)C(=O)NCCc2ccc(OC)c(OC)c2)cc1 (configuration not stated),-,-,-,-,-,-,.,.
O=C(Nc1cccc(S(=O)(=O)NC2=NCCCCC2)c1)c1ccc(Cl)cc1,43,-,-,-,-,-,-,-
CCOC(=O)C1CCN(C(=O)CCc2c(C)nc3cc(-c4ccccc4)nn3c2C)CC1,-,-,-,-,-,-,.,.
O=C(Nc1ccc2ccccc2c1)C1CC2CCC1C2 (configuration not stated),-,.,.,.,.,.,.,.
O=C(OC12CCCN(C1)/C(=C/c1ccc(Cl)cc1)C2)c1ccno1 (configuration not stated),-,.,.,.,.,-,.,.
COc1ccccc1NS(=O)(=O)c1cccc(-n2c(O)c(C=Nc3ccccc3C(=O)O)c3ccccc3c2=O)c1,39,-,-,-,-,-,-,46
COCC(C)n1c(C)cc(C(=O)CSc2nnnn2C2CCCC2)c1C (configuration not stated),41,-,-,-,-,-,-,-
O=C(Nc1ccc(N2CCCCCC2)cc1)c1cccc(S(=O)(=O)N2CCOCC2)c1,46.0,-,-,-,-,-,-,38.3
COc1ccc(C(=O)N2CCC(N3CCN(c4ccccc4)CC3)CC2)cc1OC,-,-,-,-,-,-,.,.
COc1ccc(/C=C2\CC3(OC(=O)C4CCCC4)CCCN2C3)cc1 (configuration not stated),-,.,.,.,.,-,.,.
O=C(c1ccccc1)c1ccc(OCC(O)CN2CCN(S(=O)(=O)N3CCCCC3)CC2)cc1 (configuration not stated),42,-,-,-,-,-,-,-
Cc1cc(NC(=O)CSCC(=O)Nc2ccccc2Oc2ccccc2)no1,-,-,-,-,-,-,.,.
CC(C)CSc1nnc(-c2ccco2)n1C,-,.,.,.,.,-,.,.
CCOC(=O)N1CCN(C(=O)c2cc(COc3ccc4ncccc4c3)on2)CC1,58,-,-,-,-,-,-,46
COc1ccc(-c2noc(CCC(=O)O)n2)cc1,-,-,-,-,-,-,.,.
Cc1ccc(-c2cc(-c3nnc(SCC(=O)Nc4cccc5ccccc45)n3N)[nH]n2)cc1,-,.,.,.,.,-,.,.
COC(=O)CSc1nnc(-c2ccc(NS(=O)(=O)c3c(C(C)C)cc(C(C)C)cc3C(C)C)cc2)o1,-,.,.,.,.,-,.,.
COC(=O)[C@]12C[C@H](CC(=O)NCc3ccc(C)o3)C(=O)N(Cc3cccc4ccccc34)C1=C[C@H](C(C)(C)C)O[C@@H]2C,-,.,.,.,.,-,.,.
c1ccc2[nH]c(CNc3nc(N4CCOCC4)nc4c3ncn4-c3ccsc3)nc2c1,52,.,.,.,.,.,20,46
